Experimental data taken from the supplement of paper PMC6522484.
Where a name gives a salt, the structure may show the parent alone. ± gives the standard deviation of the averaged measurements.

Test system: SW480
Assay: TCF/Wnt firefly luciferase reporter signal relative to plate median (fraction of plate median); higher = higher Wnt reporter signal
Details: 10 µM; treatment time 24 h; reporter: 7TFP
Outline: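 Colorectal cancer cell lines carrying stably transduced lentiviral TCF/Wnt firefly luciferase reporters (7TFP or TCF4/Wnt) were plated in 384-well plates and treated 24 h later with kinase inhibitor library compounds at a final 10 µM for 24 h. Firefly luciferase or CellTiterGlo luminescence was read on parallel plates with a Tecan F500 reader. Signals were normalised per well to the plate median in webcellHTS2 (additive, no log transformation), and values are the mean of two independent replicates.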

Row | SMILES | TCF/Wnt firefly luciferase reporter signal
1 | O=C(NOC[C@H](O)CO)c1ccc(F)c(F)c1Nc1ccc(I)cc1F | 1.75 ± 0.092
2 | Cc1cnc(Nc2ccc(N3CCN(C)CC3)cc2)nc1Nc1cccc(S(=O)(=O)NC(C)(C)C)c1 | 0.613 ± 0.3
3 | N#CCNC(=O)c1ccc(-c2ccnc(Nc3ccc(N4CCOCC4)cc3)n2)cc1 | 0.923 ± 0.34
4 | COc1ccc2c(OCc3nnc4ccc(-c5ccccc5)nn34)ccnc2c1 | 1.16 ± 0.15
5 | Oc1cc(O)cc(/C=C/c2ccc(O)c(O)c2)c1 [Piceatannol] | 1.44 ± 0.12
6 | CN1CC[C@H](c2c(O)cc(O)c3c(=O)cc(-c4ccccc4Cl)oc23)[C@H](O)C1 [Flavopiridol hydrochloride] | 0.869 ± 0.0099
7 | CO[C@H]1C[C@@H]2CC[C@@H](C)[C@@](O)(O2)C(=O)C(=O)N2CCCC[C@H]2C(=O)O[C@H]([C@H](C)C[C@@H]2CC[C@@H](O)[C@H](OC)C2)CC(=O)[C@H](C)/C=C(\C)[C@@H](O)[C@@H](OC)C(=O)[C@H](C)C[C@H](C)/C=C/C=C/C=C/1C [Rapamycin (Sirolimus)] | 1.65 ± 0.11
8 | CC(=O)Nc1nc(C)c(-c2ccc(Cl)c(S(=O)(=O)NCCO)c2)s1 | 0.944 ± 0.033
9 | O=C1NC(=O)[C@@H](c2cn3c4c(cccc24)CCC3)[C@@H]1c1c[nH]c2ccccc12 [ARQ 197 (Tivantinib)] | 0.701 ± 0.043
10 | CCC(=O)N1CCN(c2ccc(-n3c(=O)ccc4cnc5ccc(-c6cnc7ccccc7c6)cc5c43)cc2C(F)(F)F)CC1 [Torin 1] | 0.66 ± 0.14
11 | O=C1NC(=O)/C(=C\c2ccc3nccnc3c2)S1 | 1.3 ± 0.33
12 | O=C1NC(=O)C(c2ccccc2[N+](=O)[O-])=C1Nc1ccc(O)c(Cl)c1 | 1.07 ± 0.12
13 | CCn1c(-c2nonc2N)nc2c(C#CC(C)(C)O)ncc(OC[C@H]3CCCNC3)c21 | 1.39 ± 0.23
14 | O=C1NCCc2[nH]c(-c3ccncc3)cc21 | 0.829 ± 0.023
15 | Cc1ccc(NC(=O)c2ccc(CN3CCN(C)CC3)cc2)cc1Nc1nccc(-c2cccnc2)n1 [Imatinib Mesylate] | 1.73 ± 0.15
16 | Cc1[nH]c(/C=C2\C(=O)Nc3ccccc32)c(C)c1CCC(=O)O | 1.22 ± 0.16
17 | CC(=O)Nc1cccc(-n2c(=O)n(C3CC3)c(=O)c3c(Nc4ccc(I)cc4F)n(C)c(=O)c(C)c32)c1 | 2.02 ± 0.042
18 | COc1cc2c(Oc3ccc(NC(=O)C4(C(=O)Nc5ccc(F)cc5)CC4)cc3F)ccnc2cc1OCCCN1CCOCC1 | 0.838 ± 0.4
19 | O=C(NC1CCNCC1)c1n[nH]cc1NC(=O)c1c(Cl)cccc1Cl | 0.798 ± 0.074
20 | C#Cc1cccc(Nc2ncnc3cc(OCCOC)c(OCCO)cc23)c1 [OSI-420 (Desmethyl Erlotinib)] | 0.668 ± 0.39

Row | SMILES | TCF/Wnt firefly luciferase reporter signal
21 | CN(C)CCOc1ccc(-c2nc(-c3ccncc3)c(-c3ccc4c(c3)CC/C4=N\O)[nH]2)cc1 | 1.27 ± 0.33
22 | NC(=O)Nc1sc(-c2ccc(F)cc2)cc1C(N)=O | 1.38 ± 0.057
23 | COc1cc2c(Oc3ccc4[nH]c(C)cc4c3F)ncnc2cc1OCCCN1CCCC1 [Cediranib (AZD2171)] | 0.699 ± 0.12
24 | C=CC(=O)Nc1cccc(Sc2nc(Nc3ccc(N4CCN(C)CC4)cc3)ncc2Cl)c1 | 1.32 ± 0.58
25 | COc1cc(Nc2ncc(F)c(Nc3ccc4c(n3)NC(=O)C(C)(C)O4)n2)cc(OC)c1OC [R406(free base)] | 1.29 ± 0.042
26 | O=C(Nc1cc(C(F)(F)F)cc(C(F)(F)F)c1)c1cc(Cl)ccc1O | 0.3675 ± 0.0021
27 | Cc1cc(C(=O)NOCCO)c(Nc2ccc(I)cc2F)n(C)c1=O | 1.89 ± 0.22
28 | O=C(NC[C@H](O)CO)c1ccncc1Nc1ccc(I)cc1F | 2.17 ± 0.11
29 | CNC(=O)c1ccccc1Nc1nc(Nc2ccc(N3CCOCC3)cc2OC)ncc1Cl | 1.08 ± 0.014
30 | CC(C)(C)c1cnc(CSc2cnc(NC(=O)C3CCNCC3)s2)o1 | 0.84 ± 0.025
31 | COc1ccc(S(=O)(=O)N(C(C)=O)c2ccccc2/C=C/c2cc[n+]([O-])cc2)cc1 | 0.7 ± 0.083
32 | Cn1cc(C2=C(c3ccc(Cl)cc3Cl)C(=O)NC2=O)c2ccccc21 | 1.35 ± 0.16
33 | Cn1cnc2c(F)c(Nc3ccc(Br)cc3Cl)c(C(=O)NOCCO)cc21 [AZD6244 (Selumetinib)] | 1.34 ± 0.72
34 | O=c1cc(N2CCOCC2)oc2c(-c3ccccc3)cccc12 | 1.15 ± 0.05
35 | O=C(O)c1ccc(Nc2ncc3c(n2)-c2ccc(Cl)cc2C(c2c(F)cccc2F)=NC3)cc1 | 0.9575 ± 0.00071
36 | Nc1ccc(-c2ccc3ncc4ccc(=O)n(-c5cccc(C(F)(F)F)c5)c4c3c2)cn1 [Torin 2] | 0.817 ± 0.0099
37 | CCn1nnc2c(N3CCOCC3)nc(-c3ccc(NC(=O)Nc4ccc(C(=O)N5CCN(C)CC5)cc4)cc3)nc21 | 0.821 ± 0.054
38 | N#C/C(=C\c1ccc(O)c(O)c1)C(=O)NCc1ccccc1 | 0.834 ± 0.016
39 | COc1cc2ncnc(Nc3cccc(Br)c3)c2cc1OC | 0.838 ± 0.09
